Measurements published in PubChem BioAssay (NCATS).
Several values for one entry are separate records, joined by “and”; a condition that tells them apart may be missing. Equal values may be shown once. Results filed as inconclusive are left out. Values without a mark were called inactive. Activity calls are given as the source filed them. The call rests on the fitted dose curve; in most records, active means well fitted curve in the direction sought with a large enough effect; inconclusive means small, poorly fitted or top-dose-only effect, or another doubt; inactive means no such curve, though single readings can be large; an effect the other way counts as inactive or inconclusive.

What was measured:
[1] = biological target: Cellular tumor antigen p53 (Homo sapiens) (UniProt P04637); assay: Primary qHTS for small molecule compounds that upregulate eGFP-tagged delta133p53alpha (in N-terminal) cells. (AID 2060322); conditions: NCI-H358 eGFP-delta133p53alpha fluorescence, 24 h; activation: hits give high values; further: nearly all actives have a fitted effect of over 75% in size; further: potency means the concentration at half of the fitted maximal effect;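 on activation: cells pre-induced with doxycycline then dosed without doxycycline; series mostly up to about 56 µM; 0% = DMSO vehicle and 100% = reference activator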
Cellular tumor antigen p53 (Homo sapiens), sequence (P04637 whole entry, looked up): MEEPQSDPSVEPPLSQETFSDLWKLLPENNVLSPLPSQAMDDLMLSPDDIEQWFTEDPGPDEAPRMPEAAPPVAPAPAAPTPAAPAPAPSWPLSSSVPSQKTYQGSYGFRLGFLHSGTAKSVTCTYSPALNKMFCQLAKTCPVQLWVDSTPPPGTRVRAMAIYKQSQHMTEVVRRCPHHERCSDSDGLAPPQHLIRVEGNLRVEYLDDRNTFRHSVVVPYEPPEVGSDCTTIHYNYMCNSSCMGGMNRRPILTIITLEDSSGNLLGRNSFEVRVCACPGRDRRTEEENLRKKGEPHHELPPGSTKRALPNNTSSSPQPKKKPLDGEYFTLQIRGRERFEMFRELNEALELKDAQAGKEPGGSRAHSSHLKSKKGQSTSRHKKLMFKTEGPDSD
Method in brief: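 NCI-H358 cells pre-induced 24 h with 10 ng/ml doxycycline for eGFP-delta133p53alpha, plated dox-free and exposed 24 h at 37C to titrated compounds. Fixed, Hoechst-stained; gated GFP peak intensity by laser scanning cytometry, normalized to DMSO (0%) and 57.5 uM 5-azacytidine (100%).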

[2] = biological target: Retinaldehyde dehydrogenase 3 (Homo sapiens) (UniProt P47895); assay: qHTS for Inhibitors of the Aldehyde Dehydrogenase Family (ALDH1A3) Primary screen (AID 2061315);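 further: plate controls were DMSO vehicle for no effect and reference inhibitor for full effect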
[3] = biological target: Retinaldehyde dehydrogenase 3 (Homo sapiens) (UniProt P47895); assay: qHTS for Inhibitors of the Aldehyde Dehydrogenase Family (ALDH1A3) Confirmatory screens (AID 2061311); further: potency means the concentration at half of the fitted maximal effect; nearly all actives have a fitted effect of over 60% in size
[4] = biological target: Aldehyde dehydrogenase 1A1 (Homo sapiens) (UniProt P00352); assay: qHTS for Inhibitors of the Aldehyde Dehydrogenase Family (ALDH1A1) Confirmatory screens (AID 2061316); further: potency means the concentration at half of the fitted maximal effect; nearly all actives have a fitted effect of over 65% in size
[5] = biological target: Retinaldehyde dehydrogenase 3 (Homo sapiens) (UniProt P47895); assay: qHTS for Inhibitors of the Aldehyde Dehydrogenase Family (ALDH1A3) Validation screen (AID 2061312); further: nearly all actives have a fitted effect of over 45% in size; further: potency means the concentration at half of the fitted maximal effect
[6] = BET inhibitor-based combinations targeting novel dependencies in MECOM-rearranged (r) AML: SET-2 cell line (AID 2202231); conditions: SET-2 AML cells viability, CellTiter-Glo luminescence, 48 h; viability: hits give low values, concentration not given here; further: potency means the concentration at half of the fitted maximal effect; nearly all actives have a fitted effect of over 35% in size
Method in brief: (§1)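 AML cell lines seeded at 500 cells/well, treated with 11-point dose curves for 48 h. Viability by CellTiter-Glo luminescence, normalised to DMSO and empty wells; activity expressed as AUC and per-cell-line Z-transformed AUC.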

[7] = BET inhibitor-based combinations targeting novel dependencies in MECOM-rearranged (r) AML: OCI-AML3 cell line (AID 2202232); conditions: Potency: OCI-AML3 viability; further: potency means the concentration at half of the fitted maximal effect; nearly all actives have a fitted effect of over 35% in size
Method in brief: as §1

[8] = BET inhibitor-based combinations targeting novel dependencies in MECOM-rearranged (r) AML: MV-4-11 cell line (AID 2202233); further: potency means the concentration at half of the fitted maximal effect; nearly all actives have a fitted effect of over 45% in size
Method in brief: (§2)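 Cells at 500/well were exposed for 48 hr to MIPE v5.0 drugs as 11-point dose curves. Viability was read by CellTiter-Glo luminescence and normalized to DMSO and empty-well controls. Activity was expressed as AUC and per-cell-line Z-AUC.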

[9] = BET inhibitor-based combinations targeting novel dependencies in MECOM-rearranged (r) AML: HNT-34 cell line (AID 2202234); further: potency means the concentration at half of the fitted maximal effect; nearly all actives have a fitted effect of over 35% in size
Method in brief: as §2

[10] = BET inhibitor-based combinations targeting novel dependencies in MECOM-rearranged (r) AML: UCSD-AML1 cell line (AID 2202235); further: potency means the concentration at half of the fitted maximal effect; nearly all actives have a fitted effect of over 40% in size
Method in brief: as §2

[11] = BET inhibitor-based combinations targeting novel dependencies in MECOM-rearranged (r) AML: AML-191 cell line (AID 2202236; further: potency means the concentration at half of the fitted maximal effect; nearly all actives have a fitted effect of over 35% in size)
Method in brief: as §1

[12] = BET inhibitor-based combinations targeting novel dependencies in MECOM-rearranged (r) AML: AML-194 cell line (AID 2202237; further: potency means the concentration at half of the fitted maximal effect; nearly all actives have a fitted effect of over 40% in size)
Method in brief: as §1

With `C#Cc1cccc(Nc2nc3cc(C(=O)O)ccc3c3cncnc23)c1` the activation [1] was 8.04% and the Potency [2] was “inactive”.

For `Cc1cc(O)cc(Oc2cc(C)c(C(=O)O)c(O)c2)c1`, the activation [1] was -7.63%, the Potency [3] was 22.5 µM (active) and the Potency [4] was 17.9 µM (active).

In the case of `O=c1[nH]cnc2c([C@@H]3N[C@H](CO)[C@@H](O)[C@H]3O)c[nH]c12`, the activation [1] is reported as 10.3% and the Potency [2] is reported as “inactive”.

With `COc1cc2c(Oc3ccc(-c4cnc(Nc5ccc(F)cc5)n(C)c4=O)cc3F)ccnc2cc1OCCCN1CCOCC1` the activation [1] was 11.5%, the Potency [5] was 11.2 µM (active) and the Potency [2] was “inactive”. For the same molecule, the Potency [6] was 20.9 µM (active), the Potency [7] was 16.6 µM (active) and the Potency [8] was 0.0934 µM (active). The Potency [9] was 0.372 µM (active), the Potency [10] was 11.8 µM (active) and the Potency [11] was 5.9 µM (active). The Potency [12] was 5.25 µM (active).

For `Cn1nc(-c2ccc(C(F)(F)F)cc2)nc2c(=O)n(C)c(=O)nc1-2`, the Potency [1] was 4.78 µM (active) and the Potency [5] was 2.51 µM (active).

With `Cn1nnc(-c2ccc(-c3ccc(N4C[C@H](COP(=O)(O)O)OC4=O)cc3F)cn2)n1` the activation [1] was -3.67% and the Potency [2] was “inactive”.

In the case of `CCCc1cc2c(N3CCN(C4=NCC(C)(C)S4)CC3)ncnc2s1`, the activation [1] is reported as -16.2% and the Potency [2] is reported as “inactive”.

With `C/C(=C\Cc1c(O)c(Cl)c(C)c(C=O)c1O)CC/C=C(\C)[C@H]1CC(=O)C(C)(C)O1` the activation [1] was -20.6% and the Potency [2] was “inactive”.

With `CN1C(CCl)Nc2cc(Cl)c(S(N)(=O)=O)cc2S1(=O)=O` (centres undefined) the activation [1] was -11.7% and -7.64% and the Potency [2] was “inactive”.

With `O=c1c(-c2ccc(O)cc2)coc2cc(O[C@@H]3O[C@H](CO)[C@H](O)[C@H](O)[C@H]3O)ccc12` the activation [1] was 8.65% and the Potency [5] was “inactive”.

With `C[C@@H]1O[C@@H](O[C@H]2[C@H](O[C@H]3[C@H](O[C@H]4CC[C@@]5(C)C(CC[C@]6(C)C5CC=C5[C@@H]7CC(C)(C)CC(=O)[C@]7(C)CC[C@]56C)[C@@]4(C)CO)O[C@H](C(=O)O)[C@@H](O)[C@@H]3O)O[C@H](CO)[C@H](O)[C@@H]2O)[C@H](O)[C@H](O)[C@H]1O` (some centres undefined) the activation [1] was -17% and the Potency [2] was “inactive”.

For `O=C(O)[C@H](Cc1ccc(Nc2nccc3ccncc23)cc1)NC1=C(Br)C(=O)C12CCCCC2`, the activation [1] was -6.21% and the Potency [2] was “inactive”.

With `CC(C)(Cc1nc(-c2ccc(O)cn2)no1)C(=O)NC1=C(C(=O)O)CCCC1` the activation [1] was 2.86% and the Potency [2] was “inactive”.

In the case of `C=CC(=O)Nc1ccc(CN2C(=O)N(c3cc(OC)cc(OC)c3)Cc3cnc(Nc4ccc(N5CCN(C)CC5)cc4)nc32)cc1`, the Potency [1] is reported as 13.5 µM (active) and the Potency [2] is reported as “inactive”.

With `COc1ccc(C2(O)c3c(ccc4c3OC(C)(CCC=C(C)C)C=C4)NC(=O)C2OC)cc1` (centres undefined) the activation [1] was -4.58% and the Potency [2] was “inactive”.
